ALOX15B inhib: 15-hLO-2 (ALOX15B) enzyme inhibition | 110,000 compounds, 0.56% hits | Potency, µM (doses to about 57.1 µM), without a hit: at the highest dose activity change, negative = inhibition, most hits filed as inhibitors | purified 15hLO-2, xylenol orange hydroperoxide absorbance; note: % is set by controls: 0 for no effect and ±100 for the full control effect; nearly all actives have a fitted effect of over 60% in size
Target sequence (O15296 whole entry, looked up): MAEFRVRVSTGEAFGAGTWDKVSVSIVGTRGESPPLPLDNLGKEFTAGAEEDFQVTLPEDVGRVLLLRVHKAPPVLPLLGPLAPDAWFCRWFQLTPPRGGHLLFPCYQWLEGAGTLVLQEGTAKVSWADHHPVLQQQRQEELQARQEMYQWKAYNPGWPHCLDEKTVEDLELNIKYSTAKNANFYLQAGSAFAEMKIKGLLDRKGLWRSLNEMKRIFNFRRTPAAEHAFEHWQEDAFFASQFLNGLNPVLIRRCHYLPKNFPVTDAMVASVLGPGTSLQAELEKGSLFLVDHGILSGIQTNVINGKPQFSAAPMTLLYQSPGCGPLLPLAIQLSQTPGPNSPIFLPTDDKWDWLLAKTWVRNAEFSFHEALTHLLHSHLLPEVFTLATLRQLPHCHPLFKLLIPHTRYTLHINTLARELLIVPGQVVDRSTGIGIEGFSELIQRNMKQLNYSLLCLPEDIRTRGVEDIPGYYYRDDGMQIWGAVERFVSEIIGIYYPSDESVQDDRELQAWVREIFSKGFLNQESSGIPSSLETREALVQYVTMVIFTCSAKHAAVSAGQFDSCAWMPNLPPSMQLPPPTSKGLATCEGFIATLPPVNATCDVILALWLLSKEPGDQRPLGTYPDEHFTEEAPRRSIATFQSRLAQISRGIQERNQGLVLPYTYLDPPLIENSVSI
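Purified human 15hLO-2 (50 nM) preincubated 15 min with compound, then 45 uM arachidonic acid for 90 min at RT in 25 mM Hepes pH 7.5, 0.01% Triton X-100. Hydroperoxide detected by Fe-xylenol orange; 573/405 nm absorbance ratio.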
ERK AVP inh: vasopressin-driven ERK pathway inhibition; 72,000 compounds, 0.99% hits; HEK293-V1b, vasopressin-stimulated pERK AlphaScreen; AID 995; Potency, µM (top dose mostly 57.5 µM), inactives show at the top dose activity, negative = inhibition, usual class: inhibitors; note: % is set by controls: 0 for no effect and ±100 for the full control effect; nearly all actives have a fitted effect of over 55% in size
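V1b-HEK293 cells; cpd 30 min 37C; 25 nM vasopressin 5 min; lyse 10 min; AlphaScreen beads 5 hr RT. Normalized to DMSO basal and 25 nM vasopressin; AC50 by Hill fit.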
CRE Fsk mod: modulators of forskolin-stimulated CRE signaling in CHO cells | CHO CRE-bla reporter (cAMP response element driving beta-lactamase), forskolin EC10, beta-lactamase ratio | Potency, µM (series often up to 38.2 µM), for the others: at the top dose activity change, negative = inhibition, actives largely listed as activators | 71,000 compounds, 2.5% hits | AID 662; active = well fitted activation curve with a large enough effect in the signal ratio, with a control signal flat, not every such curve was filed as active; inconclusive = small, poorly fitted or top-dose-only effect, or effect the other way, or a change in a side signal; the % refers to the signal ratio; note: % of control where 0% means no effect
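The 460nm/530nm emission ratio after CCF4 loading defined %Activity, from which AC50 values were obtained. CRE-bla CHO cells received compound dilution series together with an EC10 level of NKH 477 for 3 hours at 37 degrees Celsius.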
15-hLO inh: inhibitors of human 15-lipoxygenase (ALOX15); purified 15hLO-1, xylenol orange hydroperoxide absorbance; Potency, µM (doses to about 57.1 µM), for inactives: at the highest dose activity change, negative = inhibition, most hits filed as inhibitors; 74,000 compounds, 1.4% hits; AID 887; note: % is set by controls: 0 for no effect and ±100 for the full control effect; nearly all actives have a fitted effect of over 55% in size
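Inhibition is scored from a chromogenic endpoint. After 15 min enzyme-compound contact, arachidonic acid (50 uM final) reacts 6 min with 40 nM 15hLO-1 at room temperature, then Fe-XO reagent is added for 30 min and absorbance ratio recorded.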
* hit, by the source's call; ? = inconclusive; / = no result shown; [ ] = remark or other dose. The list is not random: actives were taken first. Their share in the collection is about 3.2%. Unless noted, calls come from the whole dose curve; as a rule, active = well fitted inhibition curve with a large enough effect; inconclusive = small, poorly fitted or top-dose-only effect; inactive = no such curve, though single readings can be large or run the other way. Potency is the fitted concentration of half-maximal effect.

SMILES	ALOX15B inhib	ERK AVP inh	CRE Fsk mod	15-hLO inh
Cc1noc(C)c1-c1nc(NCc2cccnc2)c2ccccc2n1	-13.5%	2.2%	12.6µM*	-22.8%
Cn1c(=O)[nH]c(=O)c2c1nc(CN1CCN(c3cccc(Cl)c3)CC1)n2CCCc1ccccc1	-0.3%	/	7.94µM*	-13.3%
COc1ccc2cc3cc(C(=O)NCCc4ccc(OC)c(OC)c4)oc3nc2c1	-16.5%	13.4%	3.16µM*	2.6%
Cn1nc(C(=O)NCc2ccccn2)c2ccccc2c1=O	-3.4%	?	15.6%	0.4%
COC(=O)C1=C(C)N(Cc2ccccc2)C2=C(C(=O)c3ccccc3)C(c3ccccc3)[C@@](O)(C(=O)OC)C(=O)N2C1c1ccccc1 (some centres not stated)	/	-3.3%[11.5 µM]	/	8.6%[11.4 µM]
Cc1ccc2[nH]c(=O)c(C(c3nnnn3CC3CCCO3)N3CCOCC3)cc2c1 (configuration not stated)	-0.1%	-3.4%	-2.4%	15.0%
CCCC(=O)Nc1cc(C)c2c(=O)oc3ccccc3c2n1	/	/	?	4.4%
C[C@@H]1O[C@@H](n2cc(F)c(=O)[nH]c2=O)[C@H](O)[C@@H]1O	-2.8%	13.6%	?	5.3%
FC(F)(F)c1cc(-c2ccco2)nc(NCc2ccco2)n1	/	35.1%	19.1%	-28.2%
CCCCCCOC(=O)C1(O)CC2OC1(C)n1c3ccccc3c3c4c(c5c6ccccc6n2c5c31)C(=O)NC4 (configuration not stated)	-8.2%[0.0915 µM]	/	/	/
Cc1nc2ccccc2n1CC(O)COCC1CC=CCC1 (configuration not stated)	11.7%	/	/	/
CCN(CC)c1ccc(NC(=O)c2cccc(C)c2OC)c(C)c1	?	25.1µM*	?	?
COc1ncc2nc(C)c(=O)n(Cc3cccs3)c2n1	2.0%	-20.3%	12.6µM*	2.7%
O=C(c1ccc2c(c1)OCO2)[C@@H]1[C@@H]2C(=O)N(C3CCCCC3)C(=O)[C@@H]2C2c3ccccc3C=CN21 (some centres not stated)	24.0%	?	?	15.8µM*
CC(=O)OCc1ccc2c(c1)OCO2	-0.8%	5.7%	-7.3%	-9.7%
Cc1cnc(N)c2c(=O)oc3ccccc3c12	4.9%	/	12.6µM*	0.3%
COc1cc(C2CC(=O)N3CN(Cc4ccco4)CSC3=C2C#N)ccc1OCc1ccccc1 (configuration not stated)	?	?	?	6.31µM*
O=C(Nc1ccccc1)N1CCCC2(CCN(S(=O)(=O)c3ccccc3)CC2)C1	6.9%	19.8%	-18.0%	-5.7%
Cc1ccc(S(=O)(=O)O[C@@H]2[C@H]([C@@H]3COC(C)(C)O3)O[C@H]3OC(C)(C)O[C@@H]32)cc1	-2.0%[11.4 µM]	8.2%[11.5 µM]	-2.5%[7.6 µM]	1.5%[11.4 µM]
COc1ccc2ccccc2c1C1CC(=O)N2CN(Cc3ccco3)CSC2=C1C#N (configuration not stated)	12.6µM*	-15.3%	?	?
COC(=O)[C@@]1(Cc2ccccc2)[C@H]2c3cc(C(=O)N4CCCC4)n(Cc4ccc(OC)c(OC)c4)c3C[C@H]2CN1C(=O)c1ccccc1	-2.7%	-12.7%	?	/
Cc1cccc(CNc2ccnc(-c3ccoc3)n2)c1	11.8%	7.4%	?	-14.5%
CCn1cc(C(=O)OCC(=O)NCc2ccc3c(c2)OCO3)c(=O)c2ccc(C)nc21	1.6%	8.1%	20.5%	3.3%
CCCOC(=O)c1ccc(OCC(O)Cn2c(C)nc3ccccc32)cc1 (configuration not stated)	6.7%	12.6µM*	-13.3%	9.6%
CCC1=C2CC[C@H]3C(=O)N(c4ccccc4)C(=O)[C@H]3[C@H]2[C@@]2(Cc3ccccc3)C(=O)N(CC(=O)OC)C(=O)N2C1=O	6.8%	-12.0%	/	/
SMILES	ALOX15B inhib	ERK AVP inh	CRE Fsk mod	15-hLO inh
CCOC(=O)CSc1nc2c(c(=O)[nH]c(=O)n2C)n1C/C=C(/C)Cl	-13.3%	-7.2%	?	-12.8%
CCC/C=C(\CCC)C(NP(=O)(c1ccccc1)c1ccccc1)c1ccc(C(F)(F)F)cc1 (configuration not stated)	26.5%	-2.0%	-8.1%	/
CC1(C)COCN1COC1CCCCC1	0.3%[11.4 µM]	-2.1%[11.5 µM]	-0.9%[7.6 µM]	3.5%[11.4 µM]
C1CCCC1	-6.1%	16.9%	-8.0%	2.1%
O=C(NC1CCCC1)C(c1ccsc1)N(Cc1ccccc1)C(=O)Cc1cccs1 (configuration not stated)	-8.8%	/	/	/
COc1cccc(-n2nnc3c(=O)n(CC(=O)NC4CCCC4)cnc32)c1	-5.7%	-0.1%	31.9%	-0.3%
O=C(CSc1nc2c(sc3ccccc32)c(=O)n1CCO)NCc1ccco1	-25.1%	/	/	/
CC12C=CC(=O)C=C1[C@@H](F)CC1C2C(O)CC2(C)C1CC[C@]2(O)C(=O)CO (some centres not stated)	-10.0%[0.0915 µM]	/	/	/
CC(C)Cn1c(-c2cccs2)nc2nc3ccccc3nc21	-14.0%	6.3%	12.6µM*	-9.9%
CCOc1cc(C2C(C#N)=C(N)Oc3n[nH]c(-c4ccccc4)c32)ccc1O (configuration not stated)	?	15.8µM*	?	-20.2%
CC(=O)Nc1cccc(C(=O)Oc2cccc(C)c2)c1O	-0.1%	25.7%	-13.5%	15.8µM*
Cc1c2c(nc3c(C(=O)NC4CC4)cnn13)CCCC2	5.2%	-14.6%	12.6µM*	5.4%
CCCN1C(=O)c2cc(C(=O)NC3CCCCCC3)ccc2C1O (configuration not stated)	-3.1%	1.5%	3.1%	-5.2%
CN(C)c1nc(-c2ccoc2)nc2ccccc12	-23.4%	-10.4%	12.6µM*	?
C[C@@H](N=C(N)N)C(=O)O	14.9%[11.4 µM]	-13.6%[11.5 µM]	-3.7%[7.6 µM]	4.1%[11.4 µM]
CCOC(=O)C1C(C(=O)OC)=C(CC(C)C)c2ccccc2N1S(=O)(=O)C(F)(F)F (configuration not stated)	-1.6%[0.0915 µM]	/	/	/
Cn1nc(-c2ccc(Cl)cc2)c2cc(C(=O)NCC3CCCO3)sc21 (configuration not stated)	17.6%	?	5.01µM*	-16.7%
COc1ccc(N2CCC(CNS(=O)(=O)c3cccc(C(F)(F)F)c3)C2)cc1 (configuration not stated)	8.5%[2.29 µM]	26.8%	0.5%	0.794µM*
CC1CCN(C(=O)N2c3ccccc3Sc3ccccc32)CC1	5.8%	/	/	/
COc1ccc(Cc2nnc3n2N=C(c2cc4ccccc4o2)CS3)cc1OC	/	-0.9%	3.16µM*	-25.6%
CCCCNc1nc(C)nc2c1nc(-c1ccccc1)n2CCN1CCCC1	58.4%	?	14.5%	3.2%
CC(C)CN1CC[C@@]2(CCCN(C(=O)c3csnn3)C2)C1	-4.6%	-3.0%	5.0%	-4.4%
CCC(Sc1nc2n[nH]c(C)c2c(=N)n1-c1cccc(Cl)c1)C(=O)NCCOC (configuration not stated)	-7.6%	2.0%	12.6µM*	-7.5%
CCC(C)Sc1nc2c(c(=O)[nH]c(=O)n2C)n1Cc1ccc(Cl)cc1 (configuration not stated)	-9.1%	24.1%	7.94µM*	-9.2%
Cc1c(-c2nc(N)nc(Nc3ccccc3F)n2)oc2ccccc12	24.2%	-19.1%	3.98µM*	-15.5%
N#CC1=C(SCC(=O)c2cc3ccccc3oc2=O)NC(=O)C(C#N)C12CCCC2 (configuration not stated)	-13.8%	25.1µM*	-29.8%	?
CN=C1N[C@H](c2ccccc2)N(c2ccccc2)S1	25.1µM*	-22.4%	?	0.794µM*
CN(C)c1ccc(-c2cncnc2NCCN2CCOCC2)cc1	-21.9%	-4.3%	17.0%	?
